Test results from PubChem BioAssay (NCI).
This is part of a sample that, as a whole, favours compounds with a hit. Of some 83,000 tested, about 20% had one in any assay.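 Interpretation: 100, growth as untreated; towards 0, rising growth inhibition; 0, no net growth; 0 to -100, cell death. Compounds scoring below 10 were considered active.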 A number with no mark means an inactive call. Calls of active or inactive are those of the source.

How the values were obtained:
Assay in all cases: NCI-60 one-dose screen, 48 h (100 = growth as untreated, 0 = no growth, -100 = all killed)
[1] = tested on: NCI-H23 lung; conditions: 10 µM
[2] = tested on: NCI-H460 lung; conditions: 10 µM
[3] = tested on: HOP-92 NSCLC; conditions: 10 µM
[4] = tested on: A549/ATCC NSCLC; conditions: 10 µM
[5] = tested on: MDA-MB-231 breast; conditions: 10 µM
[6] = tested on: RXF 393 renal; conditions: 10 µM
[7] = tested on: LOX IMVI melanoma; conditions: 10 µM
[8] = tested on: UO-31 renal; conditions: 10 µM
[9] = tested on: CCRF-CEM leukemia; conditions: 10 µM
[10] = tested on: HS 578T breast; conditions: 10 µM
[11] = tested on: T-47D breast; conditions: 10 µM
[12] = tested on: MDA-MB-468 breast; conditions: 10 µM unless noted
[13] = tested on: K-562 leukemia; conditions: 10 µM
[14] = tested on: HT29 colon; conditions: 10 µM
[15] = tested on: MOLT-4 leukemia; conditions: 10 µM
[16] = tested on: SR leukemia; conditions: 10 µM
[17] = tested on: SW-620 colon; conditions: 10 µM
[18] = tested on: OVCAR-5 ovarian; conditions: 10 µM
[19] = tested on: EKVX NSCLC; conditions: 10 µM
[20] = tested on: NCI/ADR-RES ovarian; conditions: 10 µM

| SMILES | growth [1] | growth [2] | growth [3] | growth [4] | growth [5] | growth [6] | growth [7] | growth [8] | growth [9] | growth [10] | growth [11] | growth [12] | growth [13] | growth [14] | growth [15] | growth [16] | growth [17] | growth [18] | growth [19] | growth [20] |
| --- | --- | --- | --- | --- | --- | --- | --- | --- | --- | --- | --- | --- | --- | --- | --- | --- | --- | --- | --- | --- |
| O=C(NCCCCC(c1ccc(F)cc1)c1ccc(F)cc1)Nc1ccc([N+](=O)[O-])c(C(F)(F)F)c1 | -10.2% (active) | 7.56% (active) | -36.2% (active) | 6% (active) | -70% (active) | -41.3% (active) | -73.8% (active) | 0% (active) | -38.8% (active) | -3.33% (active) | -10.4% (active) | -31.7% (active) | – | – | – | – | – | – | – | – |
| CC[C@]12C=CCN3CC[C@@]4(c5ccc(OC)cc5N(C)[C@H]4[C@@](O)(C(=O)OC)[C@@H]1OC(=O)CCCC[P+](c1ccc(C)cc1)(c1ccc(C)cc1)c1ccc(C)cc1)[C@@H]32 | -92.4% (active) | – | -77.9% (active) | – | -97.2% (active) | -87.6% (active) | -94.5% (active) | -96% (active) | -72.4% (active) | -69.9% (active) | – | -92.5% (active) | 0.797% (active) | -81.8% (active) | -25% (active) | 25.8% | -88.1% (active) | – | – | – |
| CC[C@]12C=CCN3CC[C@@]4(c5ccc(OC)cc5N(C)[C@H]4[C@@](O)(C(=O)OC)[C@@H]1OC(=O)CCC[P+](C1CCCCC1)(C1CCCCC1)C1CCCCC1)[C@@H]32 | -4.73% (active) | 4.64% (active) | -43.8% (active) | – | -90.8% (active) | -70.3% (active) | -96% (active) | 76.8% | -40.9% (active) | -33% (active) | -1.81% (active) | -79.6% (active) | 3.31% (active) | -56.7% (active) | 2.35% (active) | 29.1% | – | 11% | – | – |
| COc1cc2cc(C(=O)N3C[C@@H](CCl)c4c3cc(OC(=O)N3CCN(C)[C@@H]5CSSC[C@@H]53)c3ccccc43)[nH]c2c(OC)c1OC | -67.5% (active) | -13.4% (active) | -4.54% (active) | 7.2% (active) | -43.2% (active) | -80.7% (active) | -32.7% (active) | -33.5% (active) | -25.1% (active) | -25.5% (active) | -5.73% (active) | – | 10.1% | – | 3.8% (active) | 18.9% | – | -6.69% (active) | – | – |
| CC1=C(CCC=NNC(N)=O)C2=C(C)C3(CC3)[C@@](C)(O)C(=O)C2=C1 | – | -24.8% (active) | -11.3% (active) | -28.6% (active) | -59.7% (active) | -80.8% (active) | -71.9% (active) | -65.2% (active) | 10.4% | -24.5% (active) | -38.1% (active) | – | – | – | – | – | – | -35.8% (active) | – | – |
| CC12OOC(C)(OO1)C2CCC(=O)NCCNc1ccnc2cc(Cl)ccc12 (stereo not drawn) | – | 101% | 111% | – | 96.6% | 102% | 3.57% (active) | 76.1% | 80.6% | 99.8% | – | 82.7% | 39.4% | 105% | 98.6% | 21.4% | 80.6% | 102% | 88.6% | 98.3% |
| CC(=C\C(=O)Oc1ccc2c3c1OC1C(O)CCC4(O)C(C2)N(CC2CCC2)CCC314)/C=C1\CCCc2ccccc21 (stereo not drawn) | 64.3% | 12.1% | 34.2% | – | 75.3% | 37.7% | 5.47% (active) | 33.8% | – | 59.8% | – | – | 19.7% | – | 31.1% | – | – | – | – | – |
| O=C(/C=C/c1ccc(F)cc1)c1nc2ccccc2n1Cc1ccc(Br)cc1 | -75.4% (active) | -59.4% (active) | -51.5% (active) | 1.63% (active) | – | -91.1% (active) | – | -92.5% (active) | -1.81% (active) | – | -52.5% (active) | -90.8% (active) | -12.7% (active) | -33.2% (active) | -13.4% (active) | -19.5% (active) | – | – | -91.5% (active) | – |
| O=C(/C=C/c1cccc(Br)c1)c1nc2ccccc2n1Cc1ccc(Br)cc1 | -50.7% (active) | – | -48.8% (active) | 28% | – | -81.2% (active) | – | -57.3% (active) | -15.6% (active) | – | -0.946% (active) | -58.5% (active) | -2.19% (active) | -49% (active) | -6.66% (active) | -12.4% (active) | – | -50.4% (active) | – | -48.8% (active) |
